{"source": "PubChem BioAssay (NCI)", "note": "Compounds without any hit were thinned out: in the full panel of roughly 83,000, 20% have a hit.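 How to read the values: 0–100, growth inhibition (40 = 60% inhibited); 0, no net growth; -100 to 0, cell death (-40 = 40% of starting cells died; -100 = all dead).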 A number with no mark means an inactive call. Activity calls are given as the source filed them. The calls were made as follows: active = growth percent below 10; inactive = the rest."}
{"test_system": "MDA-MB-468 breast", "test": "NCI-60 one-dose screen, 48 h (100 = growth as untreated, 0 = no growth, -100 = all killed)", "conditions": "10 µM unless noted"}
{"smiles": "CCCCNC(=O)NS(=O)(=O)Cc1ccccc1", "growth": "112%"}
{"smiles": "NC(=O)SCC(=O)NNc1ccccc1", "growth": "92.9%"}
{"smiles": "COc1cc(NC(C)CCCN)c2ncccc2c1Sc1ccc(Cl)cc1", "note": "(stereo not given)", "growth": "-2.79% (active)"}
{"smiles": "Nc1cc2c3c(cccc3c1)C(=O)N(CCN1CCCC1)C2=O", "growth": "40.2%"}
{"smiles": "Cc1cc(N2CCSCC2)nc(NC2CCCC(Nc3ccnc4cc(Cl)ccc34)C2)n1", "note": "(stereo not given)", "growth": "-43.7% (active)"}
{"smiles": "Cc1csc(/N=C(N)/N=C(\\N)c2cccc(Br)c2)n1", "growth": "79.7%"}
{"smiles": "CCOC(=O)c1sc(-c2ccc(OS(=O)(=O)c3cccs3)c(C=O)c2)nc1C", "growth": "-15.4% (active)"}
{"smiles": "COc1cc(C(=O)Oc2ccccc2OC(=O)c2cc(OC)c(OC)c(OC)c2)cc(OC)c1OC", "growth": "105%"}
{"smiles": "NNc1ccc(S(N)(=O)=O)cc1", "growth": "100%"}
{"smiles": "COc1ccc(NC(=O)c2ccoc2COc2ccccc2)cc1", "growth": "116%"}
{"smiles": "CCNCCCn1c2c(c3ccc(F)cc3c1=O)C(=O)c1cc(OC)cnc1-2", "growth": "-75.7% (active)"}
{"smiles": "Cc1cccc(C)c1NC(=O)CSC(=S)N1CCCCC1", "growth": "110%"}
{"smiles": "CCN(CC)CC(=O)Nc1ccc2ncnc(Nc3ccc(Oc4cccc(F)c4)c(Cl)c3)c2c1", "growth": "13.6%"}
{"smiles": "C#CC[C@@H]1C[C@]2(C)[C@H]3CC=C4[C@H]5[C@@H](C)[C@H](C)CC[C@]5(C(=O)NCCCCCCCCN)CC[C@@]4(C)[C@]3(C)CC[C@H]2C(C)(C)[C@H]1OC(C)=O", "growth": "62.4%"}
{"smiles": "N#Cc1c(-c2cccc([N+](=O)[O-])c2)nc(SCC(=O)c2ccc(Cl)cc2)[nH]c1=O", "growth": "110%"}
